Screening data (PubChem BioAssay)
eIF4E 4G PPI = inhibitors of eIF4E and eIF4G interaction in translation initiation | 220,000 tested, 0.37% active | P63073+Q04637 | inhibition, % at 21.7 µM | AID 782 | TR-FRET eIF4E-eIF4GI(517-606) binding, 2 h;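 further: 0% = full FRET control wells and 100% = background wells lacking eIF4GI fragment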
Bim-Mcl-1 = inhibitors of Bim-Mcl-1 interaction, human; Q07820; Bead-based flow cytometry, Bim peptide-Mcl-1 binding; inhibition, % at 10 µM; 190,000 tested, 0.1% active; in the data active means inhibition above about 40%;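 further: 0% = no compound tracer wells and 100% = peptide blocker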
NCF1 inh = inhibitors of human p47phox binding; p47phox/p22phox peptide binding, fluorescence polarization, 2 h; inhibition, % at 24.7 µM; 220,000 tested, 0.53% active; AID 1274;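 further: 0% = p47phox with labelled peptide and 100% = labelled peptide alone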
Mcl1 Noxa PPI = Mcl-1/Noxa interaction inhibition; Q07820; TR-FRET Mcl-1/Noxa peptide binding, 2 h; inhibition, % at 21.7 µM; 220,000 tested, 1.5% active; AID 1022;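 active means compounds that cut the protein-peptide binding signal by more than 50% relative to plate controls in a single-dose test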;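 further: His-tagged Mcl-1 with rhodamine Noxa BH3 peptide and terbium anti-His antibody; 0% = Mcl-1 plus Noxa peptide wells and 100% = peptide-only wells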
Mcl1-Bid inh = disrupts binding of human Mcl-1 to Bid peptide. inhibition, % at 21.7 µM. TR-FRET Mcl-1/Bid-Dy647 peptide binding, 1536-well. Q07820. 220,000 tested, 0.97% active;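 active means compounds that cut the binding signal by more than half at the single screening dose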;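 further: His-tagged Mcl-1 with europium anti-His antibody binding Bid BH3 peptide; 0% = Mcl-1 plus peptide wells and 100% = peptide-only wells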
14-3-3 Bad PPI = disrupts binding of bovine 14-3-3 zeta to phospho-Bad peptide; P63103; TR-FRET 14-3-3zeta/Dy647-pBad peptide displacement, 1 h; inhibition, % at 21.7 µM; 220,000 tested, 0.71% active; AID 781;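 active means inhibition above about 70%, limit read from the data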;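 further: 0% = full 14-3-3 plus peptide FRET controls and 100% = background without 14-3-3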
Active calls of the source: *; . = no result given. Hits are enriched below; roughly 3.3% of the tested compounds scored in any of these assays.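 How the source made its calls, unless noted: active means inhibition above about 30% (limit read from the data); inactive means the rest.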

SMILES	eIF4E 4G PPI	Bim-Mcl-1	NCF1 inh	Mcl1 Noxa PPI	Mcl1-Bid inh	14-3-3 Bad PPI
Cc1cccc(NC(=O)CCS(=O)(=O)c2cccc3nsnc23)c1C	10	-3	-6	5	-24	-1
O=C(Nc1ccc(Br)cn1)C1CCCN1S(=O)(=O)c1ccccc1 (centres undefined)	-7	0	-8	7	-3	3
CCN(CC)c1ccc(NC(=O)c2cc3ccccc3o2)c(C)c1	-10	-2	-9	51*	-13	54
COc1ccc(OC)c(S(=O)(=O)Nc2ccc(O)c3ccccc23)c1	8	0	-12	51*	-20	6
O=C(Nc1ccc2ccccc2c1)[C@@H]1C[C@H]1[C@@H](NP(=O)(c1ccccc1)c1ccccc1)c1ccccc1	13	-3	-17	18	2	-9
COc1ccc(CN2CCN(C(=O)CN3C(=O)C4C5C=CC(C5)C4C3=O)CC2)c(OC)c1OC (centres undefined)	-3	-4	-2	16	-4	-4
CCN(c1ccccc1)S(=O)(=O)c1cc(NC(=O)CSc2n[nH]c(=O)[nH]c2=O)ccc1Cl	2	.	-8	18	1	-2
CN1C(=O)C(CC(=O)Nc2ccc(F)cc2)N(NC(=O)c2cccc(F)c2)C1=S (centres undefined)	-3	.	-3	8	-11	0
CC(/C=C1\SC(=S)N(CCCC(=O)Nc2ccc(C(=O)O)cc2)C1=O)=C\c1ccccc1	-3	4	-77	52*	-30	-1
COc1ccc(C(=O)Nc2ccc(C(=O)OCC(=O)c3cccc4ccccc34)cc2)cc1	5	44*	-5	15	-7	7
CC1CCC(C(C)C)C(OC(=O)COC(=O)c2ccc(N)cc2)C1 (centres undefined)	54*	-2	-8	14	10	1
COC(=O)c1c(C(=O)OC)c(-c2ccc(Cl)cc2)n2c1CS(=O)(=O)C2	3	1	-4	8	2	4
CCOC(=O)c1cc(-c2ccccc2)sc1NC(=O)COC(=O)c1cccc(S(N)(=O)=O)c1	-36	0	6	-27	-112	73*
CSc1ncc(Cl)c(C(=O)Nc2sc3c(c2C(=O)NCc2ccco2)CCCC3)n1	3	0	-13	-2	0	5
CC(=O)Nc1ccc(N2CCCCC2)c(C(=O)Nc2cccc(C)c2)c1	43*	-1	-26	18	-24	2
CCCCSc1cnn(-c2ccccc2)c(=O)c1SCCCC	-6	-1	65*	-16	-10	-14
O=C(CSc1ccc(-c2ccco2)nn1)c1ccccc1	-2	-7	-4	59*	-15	-9
COc1ccc(Nc2ccc(S(=O)(=O)N3CCCCC3)cc2[N+](=O)[O-])cc1	6	0	0	15	-7	85*
Cc1cc(C(F)(F)F)n(-c2nc(C(=O)NNS(=O)(=O)c3ccccc3[N+](=O)[O-])cs2)n1	-4	0	-5	20	-37	-3
CN(C)c1ccnc2c[cH-]cc12.[Fe].c1ccc(-[c-]2[c-](-c3ccccc3)[c-](-c3ccccc3)[c-](-c3ccccc3)[c-]2-c2ccccc2)cc1 (centres undefined)	41*	.	90*	30	-14	50
COc1ccccc1/C=c1\sc2nc(-c3ccccc3OC)nn2c1=O	-10	-1	-23	-2	-4	1
CCN1C(=O)[C@@H]2C(C(=O)c3cnccn3)=NN[C@@H]2C1=O	1	.	-7	-6	-21	1
O=C(CSc1nc2ccccc2c2nc3ccccc3n12)NCc1ccco1	-39	0	-3	-69	86*	46
O=C(Cc1cccs1)Nc1nnc(SCc2cccc3ccccc23)s1	10	-3	-23	68*	18	-6
COc1cc(/C=C2/C(=O)NN(c3ccc(Cl)cc3)C2=O)ccc1OC(=O)c1ccco1	-3	3	-3	62*	-4	-28
SMILES	eIF4E 4G PPI	Bim-Mcl-1	NCF1 inh	Mcl1 Noxa PPI	Mcl1-Bid inh	14-3-3 Bad PPI
O=C(CN1C(=O)C2CCCCC2C1=O)OCn1nnc2ccccc2c1=O (centres undefined)	-2	2	-24	3	-20	-5
Cc1ccc(/C=c2/sc3nnc(-c4ccccc4Cl)n3c2=O)o1	1	-5	-32	39	-22	5
Fc1ccc(-c2cc3nc(-c4ccccc4)cc(N4CCN(CCN5CCOCC5)CC4)n3n2)cc1	2	-2	-15	12	-2	28
COCCNC(=O)Cn1nc(C)c([N+](=O)[O-])c1C	0	3	6	-9	-28	2
Nc1ncnc2oc(-c3ccco3)c(-c3ccco3)c12	11	0	-17	82*	0	-14
CCOc1ccc(NC(=S)C(C#N)=C2N(C)c3ccccc3N2C)cc1	-3	-2	-1	21	-29	-1
CC(NS(=O)(=O)c1cccc(Cl)c1)C(=O)N(C)C1CCN(C)CC1 (centres undefined)	-3	1	4	53*	-14	-10
